Only a selection was taken, and hits are over-represented in it overall.
Dicer processing – human Dicer pre-microRNA cleavage inhibition. AID 1347074. 6% of 47,000 active. Q9UPY3. z-score at 25 µM. cat-ELCCA pre-miR-21 Dicer processing, chemiluminescence; stronger effect = higher value; in the data active = z-score above about 3, passing the limit was not always enough;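 note: plate controls were vehicle for no effect and no enzyme for full effect; higher signal means more uncleaved substrate so more Dicer inhibition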
* = called active by the depositor.

SMILES	Dicer processing
O=C1NC(=O)C(O)(c2c[nH]c3ccccc23)C(=O)N1	1.1
O=[P@]1(N(CCCl)CCCl)NCCCO1	-0.61
CCCn1c(C)c(C(=O)OCC)c2cc(O)ccc21	6.8*
CC12CCC3(C[C@@H]1CCC1C2CCC2(C)C1CC[C@]2(C)O)OCCO3 (some centres not stated)	0.6
C=CC1CC2CCN1C(C(=O)c1ccnc3ccc(OC)cc13)C2 (configuration not stated)	-1.1
COc1cc(-n2c(SC)nc3ccccc3c2=O)c(OC)cc1Cl	0.26
Cc1nc(COc2ccc(/C(N)=N/OC(=O)N(C)C)cc2)cs1	-1.7
Cc1ccc(CN2CCN(C(C)C)CC2)cc1	2.9
O=C(Cn1cc(C(=O)c2ccccc2)c2ccccc21)NCc1ccc2c(c1)OCO2	3.5*
CCCCCOc1ccc2c(c1)oc(=O)c1ccccc12	0.02
CCCCCCn1c(N)c(C(=O)OCC)c2nc3ccccc3nc21	-2.6
NCC(=O)c1ccc(Cl)cc1	0.75
O=C1NC(=O)C(=Cc2ccc(Cl)cc2Cl)C(=O)N1	-2.9
CN(C)C(=O)Oc1nnc(SCc2ccccc2)n1-c1cccc(Cl)c1	-0.56
NNC(=O)c1ccc(O)cc1	3.7*
CC(=O)Nc1ccc(C#N)c(C(F)(F)F)c1	5.6*
Cc1ccc(CNCCc2ccc3c(c2)OCO3)cc1	-1.6
Cc1cccc(Cl)c1NC1=NCCCS1	0.14
COc1ccc(OC)c(C(O)C(C)N)c1 (configuration not stated)	0.13
CC(=O)c1ccc(Cl)c(-n2c(=S)[nH]c3ccccc3c2=O)c1	-0.99
O=C1CCCN1C(=O)c1ccc(F)cc1	0.26
CSc1ccc(CN2CCN(Cc3cc(Br)ccc3O)CC2)cc1	6.1*
Fc1ccc(CNC2CN3CCC2CC3)cc1 (configuration not stated)	3.1*
NC(N)=N/N=C/c1ccc(/C=N/N=C(N)N)cc1	-1.9
C=CCC1(CC(C)C)C(=O)NC(=O)NC1=O	0.12
SMILES	Dicer processing
Cc1cccc(NC(c2ccc(N(C)C)cc2)c2ccc3ccc(C)nc3c2O)n1 (configuration not stated)	2
CC(=O)N1N=C2C3CCN(CC3)C2C1c1cccc(F)c1 (configuration not stated)	-0.66
C=CCc1cc(C)cc(-n2nc3ccccc3n2)c1O	1.1
O=C(O)C1C2c3ccccc3C(c3ccccc32)C1C(=O)O (configuration not stated)	-0.48
CC1(C)CC(CCNCc2ccccc2F)(c2ccccc2)CCO1 (configuration not stated)	2
O=C(NNS(=O)(=O)c1ccc(C(F)(F)F)cc1)C1(O)CN2CCC1CC2 (configuration not stated)	0.82
O=C1CC(c2cccnc2)Nc2ccc3ccccc3c21 (configuration not stated)	3.5*
C[C@H](N)[C@H](O)c1ccc(O)c(O)c1	5.6
CCC1C(C#N)=C(N)Oc2c1c(=O)oc1ccccc21 (configuration not stated)	-0.66
COc1cccc(-n2c(/C=C/c3ccco3)nc3ccccc3c2=O)c1	0.91
Fc1ccccc1CCNCc1ccc2c(c1)OCO2	1.5
O=c1[nH]c(O)c(/C=C2\C=CC=N2)c(=O)[nH]1	0.24
CCc1ccccc1-n1c(=S)[nH]c2ccc(C)cc2c1=O	-0.18
CC[C@H](C)[C@H]1O[C@]2(C=C[C@@H]1C)C[C@@H]1C[C@@H](C/C=C(\C)C(O[C@H]3C[C@H](OC)C(O[C@H]4C[C@H](OC)[C@@H](O)[C@H](C)O4)[C@H](C)O3)[C@@H](C)/C=C/C=C3\CO[C@@H]4[C@H](O)C(C)=C[C@@H](C(=O)O1)[C@]34O)O2 (some centres not stated)	1.1
Cc1cc(C(C)(C)c2ccc(O)c(C)c2)ccc1O	1.3
CCc1ccc(CNCCc2ccc3c(c2)OCO3)cc1	0.83
CN1C2CCC1CC(=NOC(=O)c1ccco1)C2	-0.45
CSc1nc(OC(=O)N(C)C)cc(-c2ccccc2)n1	3.7*
O=C(NC1CCCCC1)Oc1cc2oc(=O)sc2cc1Cl	4.1*
CC1CN=C(Nc2cccc(C(F)(F)F)c2)S1 (configuration not stated)	0.02
CCC1=C[C@@H]2CN3CCc4c([nH]c5ccccc45)[C@@](C(=O)OC)(C2)[C@@H]13	-1.4
CN1CC[C@@]2(C)c3cc(O)ccc3N(C)[C@H]12	-0.2
O=c1c2ccccc2nc(/C=C/c2ccc([N+](=O)[O-])o2)n1-c1ccccc1Cl	-0.34
Oc1ccc(Br)cc1CN1CCN(Cc2cccc(F)c2)CC1	7*
COc1ccc(OC(=O)N(C)C)c(CN(C)C)c1	1.1
SMILES	Dicer processing
COc1ccc(CSC2C(C(=O)NNC(=O)c3ccc(Cl)cc3Cl)C3CCN2CC3)cc1 (configuration not stated)	-0.38
Cc1ccccc1NC1=NCC(C)(C)S1	-0.96
CSC(=NCc1ccccc1Cl)N/C(N)=N\[N+](=O)[O-]	0.91
N#Cc1ccc(NC(=O)c2c(F)cccc2F)cc1C(F)(F)F	1.3
C=C1CC2(C)C(=CC1=O)CCC1C2CCC2(C)C1CC[C@]2(C)OC(C)=O (some centres not stated)	-1.4
c1ccc(CCNCc2ccc3c(c2)OCO3)cc1	-0.43
CCCN1CCc2cc(O)cc3c2[C@H]1Cc1ccc(O)c(O)c1-3	4.5*
CCc1c(C(=O)OC)c2cc(O)ccc2n1Cc1ccccc1	-0.36
Cc1nc2c(Br)cc(Br)cc2c(=O)n1-c1cccc(C(F)(F)F)c1	-0.26
O=C1CC2CCCC(C1)N2Cc1ccccc1	-0.39
S=C1NC2=C(CCc3ccccc32)C(c2cccnc2)N1 (configuration not stated)	-0.78
Cc1cc(C(=O)Nc2ccc(C(C)(C)C)cc2)nn1C(C)(C)C	-0.53
C=C1CC2(C)C(=CC1=O)CCC1C2CCC2(C)C(O)CCC12 (configuration not stated)	0.42
COc1ccccc1CN1CCN(Cc2cc(Br)ccc2O)CC1	8*
CC(N)[C@H](O)c1ccc(O)c(O)c1 (some centres not stated)	4.1*
O=c1c2ccccc2nc(/C=C/c2ccc(O)cc2)n1-c1ccc(O)cc1	1.7
CCOc1ccc(/C=C(\C)[N+](=O)[O-])cc1OC	-0.39
C/C(=C\c1ccc(Cl)cc1Cl)[N+](=O)[O-]	5.3
O=C(c1ccco1)c1cn(CCCOc2ccccc2Cl)c2ccccc12	-1.2
Cc1ccc(-n2c(C)nc3ccccc3c2=O)cc1	-1.1
Cc1ccc(NC2=NCCS2)cc1Cl	-1.1
O=c1c2ccccc2[nH]c(=S)n1-c1ccc(Br)cc1Cl	-3.8
Cc1cccc(CNCCc2c[nH]c3ccccc23)c1	0.46
O=C(NC1CN2CCC1CC2)c1cccc(Cl)c1 (configuration not stated)	-0.41
O=C(NC(=S)Nc1cc(C(F)(F)F)cc(C(F)(F)F)c1)Oc1ccccc1	-1.1
SMILES	Dicer processing
O=[N+]([O-])/C=C/c1ccc(C(F)(F)F)cc1Cl	-0.06
Oc1ccc(Br)cc1CN1CCN(Cc2ccc(F)cc2)CC1	3.3*
NCCCNc1ccc([N+](=O)[O-])c2cccnc12	0.82
CCOC(=O)c1c(C)n(C2CC2)c2ccc(O)cc12	3.3*
CC1CC2C/C(=N\O)CC1N(C)C2 (configuration not stated)	-2.2
Oc1ccc(C2(c3ccc(O)cc3)CCCCC2)cc1	3.1*
CCOc1ccccc1NC1=NCCS1	1
O=C1/C(=C\c2ccc(C(F)(F)F)cc2)N2CCC1CC2	0.28
Cc1ccc(NC(=S)N2CCOC2c2cccnc2)cc1Cl (configuration not stated)	0.89
O=[N+]([O-])/C=C/c1ccc(Cl)cc1Cl	3.5*
C=CCOc1ccc(C2SCC(=O)Nc3c2c(=O)[nH]n3C(C)CC)cc1 (configuration not stated)	0.31
O=C(O)c1cn(Cc2ccc(Cl)cc2)c2ccccc12	0.07
